# Screens (PubChem)
# Sampled rows, rich in hits. Any-hit rate of the full collection: about 3.1%.
# CF NFkB inh: cystic fibrosis NF-kB activation inhibition. inhibition, % at 5 µM. KKLEB NF-kB-GFP reporter, PAF-induced, GFP fluorescence overnight. AID 588850. 360,000 compounds, 0.86% hits;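 active means at least 50% inhibition at 5 µM, scaled per plate between neutral and stimulator controls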;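 further: PAF is a Pseudomonas aeruginosa culture filtrate used as stimulus; plate controls were PAF-stimulated DMSO wells for no effect and unstimulated DMSO wells for full effect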
# TRPM1 prom inh: MITF TRPM1 promoter inhibition in SK-MEL-5 cells; SK-MEL-5 TRPM1 promoter luciferase, 24 h; inhibition, % at 12.5 µM; 330,000 compounds, 0.83% hits; AID 488899;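 active means mean inhibition across replicates of 60% or more, whatever share of single replicates reaches that level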
# KKLEB cytotox: counter-screen for CF NF-kB inhibitors: cytotoxicity | KKLEB CF airway cells viability, ATPlite luminescence, overnight; active compounds read low; cells stimulated with P. aeruginosa culture filtrate | activity change (cytotoxicity), % at 5 µM | 360,000 compounds, 0.36% hits | AID 602141;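 active means corrected activity change at or below -50% at 5 µM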
# HIF-2a inh: inhibitors of HIF-2a; 786-0 RCC cells HIF-2a reporter, luciferase luminescence, overnight; inhibition, % at 18.8 µM; 360,000 compounds, 0.72% hits; AID 624352;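 active means inhibition of the luminescence signal of 40% or more relative to plate controls, in a single-dose primary screen at 18.75 µM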
# Peg3 promoter: inhibitors of Peg3 promoter; 360,000 compounds, 1.7% hits; AID 588405; inhibition, % at 20 µM; HeLa PEG-Prom luciferase reporter, luminescence, overnight;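 active means inhibition of at least 50% at 20 µM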
# ABHD5-PLIN5 inh: inhibitors of human ABHD5-perilipin-5 interaction; Q00G26+Q8WTS1; Split G. princeps luciferase complementation, luminescence, 4 h; inhibition, % at 4 µM; 360,000 compounds, 0.78% hits;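 active means inhibition above the mean inhibition across every tested compound plus 3 SD, cut at about 22% in these data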;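 further: 0% = DMSO only wells and the 100% control is not disclosed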
# Target sequence (Q00G26 whole entry, looked up): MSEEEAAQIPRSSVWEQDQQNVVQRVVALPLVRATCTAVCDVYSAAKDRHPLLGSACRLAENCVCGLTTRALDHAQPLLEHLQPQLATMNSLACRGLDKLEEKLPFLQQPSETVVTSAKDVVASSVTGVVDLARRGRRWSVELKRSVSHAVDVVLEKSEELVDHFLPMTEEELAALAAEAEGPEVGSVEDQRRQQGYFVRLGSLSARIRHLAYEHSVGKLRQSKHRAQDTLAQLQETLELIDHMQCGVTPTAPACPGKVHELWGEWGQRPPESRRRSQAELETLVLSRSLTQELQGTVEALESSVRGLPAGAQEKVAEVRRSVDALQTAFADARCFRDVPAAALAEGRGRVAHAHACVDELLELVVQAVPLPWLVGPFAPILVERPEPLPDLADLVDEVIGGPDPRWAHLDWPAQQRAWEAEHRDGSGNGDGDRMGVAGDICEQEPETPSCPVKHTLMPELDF
# Target sequence (Q8WTS1 whole entry, looked up): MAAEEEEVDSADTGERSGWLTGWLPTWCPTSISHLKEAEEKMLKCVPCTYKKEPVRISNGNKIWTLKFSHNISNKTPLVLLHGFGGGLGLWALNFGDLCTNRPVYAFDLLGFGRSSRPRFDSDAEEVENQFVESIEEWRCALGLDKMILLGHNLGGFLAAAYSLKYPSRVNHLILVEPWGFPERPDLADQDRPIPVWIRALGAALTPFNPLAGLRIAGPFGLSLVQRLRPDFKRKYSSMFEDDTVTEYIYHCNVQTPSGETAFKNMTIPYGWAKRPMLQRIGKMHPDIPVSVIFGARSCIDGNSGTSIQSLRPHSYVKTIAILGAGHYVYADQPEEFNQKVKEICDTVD
# Numbers without * were called inactive; . = not tested or not shown.
SMILES,CF NFkB inh,TRPM1 prom inh,KKLEB cytotox,HIF-2a inh,Peg3 promoter,ABHD5-PLIN5 inh
CCOC(=O)Cc1csc(NS(=O)(=O)c2ccc(SC)cc2)n1,9.2,-6.3,-2.7,12.8,7.7,7.5
Cc1nn(CC(=O)N2c3ccccc3NC(=O)C2(C)C)c(C)c1[N+](=O)[O-],-8.9,-2.4,0.6,0.8,3.7,1.2
CCOC(=O)Cc1csc(/N=C/c2c(O)n(-c3ccc(C)c(C)c3)c(=O)c3ccccc23)n1,33.0,66.3*,-36.4,14.6,2.4,1.1
CCCCC[C@H](O)/C=C/[C@@H]1[C@@H](C/C=C\CCCC(=O)OC)[C@@H](O)C[C@H]1O,16.5,-3.8,2.1,11.7,-7.8,0.7
COC1=C/C(=C/c2c(O)c(C#N)c3ccccn23)C=CC1=O,-0.3,1.7,-15.6,10.0,-100.5,11.3
CCC(C)NC(=O)CSc1ccc(S(=O)(=O)N2CCN(Cc3ccccc3)CC2)cn1 (centres undefined),-23.4,2.7,7.3,-0.5,13.3,-3.5
C#CCOCCOCCOCCNc1nc(N2CCN(C(=O)CCCCCCCCCCNC(=O)[C@@H](CCC(=O)O)n3cc(CCCCCN)nn3)CC2)nc(N2CCN(C(=O)CCCCCCCCCCNC(=O)[C@H]([C@@H](C)CC)n3cc(CCCCCN)nn3)CC2)n1,0.5,-7.3,19.0,-17.4,-40.2,51.2*
O=[N+]([O-])c1cc(S(=O)(=O)Oc2ccccc2)ccc1Cl,88.5*,87.0*,-72.0*,88.2*,107.1*,3.6
COc1ccccc1NC(=O)Nc1nc(C(N)Cc2ccc(C(F)(F)F)cc2)cs1 (centres undefined),13.8,.,-2.0,3.7,96.2*,-6.6
CC(=O)Oc1ccc(CN2C(=O)C(CCc3ccccc3)ON=C2c2cnccn2)cc1 (centres undefined),-26.3,.,0.1,-92.5,-115.2,2.2
O=C(c1cc(-c2ccccc2Cl)nc2ccc(Br)cc12)N1CCN(c2ccccn2)CC1,2.7,32.9,8.2,15.2,92.2*,5.2
CSc1cc(-c2ccc(Cl)cc2)n(Cc2ccccc2)c(=O)c1C#N,69.9*,9.5,-53.5*,11.3,54.2*,0.8
Cc1ccc(-c2nn(-c3ccccc3)cc2C(=O)N2CCN(c3ccccn3)CC2)cc1,29.1,1.4,-5.1,-25.5,3.2,1.8
COc1cc(/C=N/NS(=O)(=O)c2ccc(C)cc2)ccc1OCc1cccc(C(=O)O)c1,-4.2,77.7*,-5.6,31.8,-2.1,-4.0
CCN1/C(=C2\SC(=S)N(Cc3ccccc3)C2=O)Sc2ccccc21,-3.9,-11.5,1.5,17.6,1.2,5.3
COc1ccc(CC(N)c2csc(NC(=O)Nc3ccccc3Cc3ccccc3)n2)cc1 (centres undefined),3.2,.,3.3,4.0,104.0*,2.3
CC[C@]12c3[nH]c4ccc(Cl)cc4c3CCN1C(=O)[C@@H](CC(=O)NCC13CC4CC(CC(C4)C1)C3)C[C@@H]2C(=O)N1CCN(C(=O)c2ccco2)CC1,16.5,43.2,-6.9,-24.2,67.3*,18.1
CCOC(=O)c1ccc(NC(=S)NC(=O)c2cncc(Br)c2)cc1,-19.3,3.7,9.5,31.2,10.4,7.3
CCOC(=O)c1ccc(S(=O)(=O)Nc2nc3cc(S(=O)(=O)NC4=NCCCCC4)ccc3s2)cc1,-22.4,4.4,12.2,7.8,-18.0,-22.3
C=CC[n+]1c(-c2ccc(Cl)cc2Cl)csc1Nc1ccc(NC(C)=O)cc1,-8.6,10.0,9.4,94.7*,40.5,-3.1
NC(c1csc(NC(=O)Nc2ccccc2Cl)n1)C1CCCCC1 (centres undefined),13.8,.,-12.7,-18.4,94.9*,-0.8
Cc1ccc(NC(=O)c2ccc(N/N=C/c3cccc(O)c3)c([N+](=O)[O-])c2)cc1,19.7,78.5*,-17.3,-11.9,67.1*,2.0
CCCCCCSc1cccc(-c2nc3ccc(Cl)cn3c2NCCCC)c1,3.4,3.3,-12.8,-31.7,-23.7,-9.2
NC(CCc1ccccc1)c1csc(NC(=O)Nc2cccc(Cl)c2)n1 (centres undefined),28.2,.,-18.5,14.3,89.0*,-11.7
Cc1ccc(-c2nn(-c3ccccc3)cc2CO)cc1,-2.4,-63.2,5.1,-216.9,-262.8,2.6
SMILES,CF NFkB inh,TRPM1 prom inh,KKLEB cytotox,HIF-2a inh,Peg3 promoter,ABHD5-PLIN5 inh
N#Cc1ccc(S(=O)(=O)N2CCN(C(=O)c3cn(-c4ccccc4)nc3-c3cccnc3)CC2)cc1,-13.3,8.5,-4.7,3.6,2.2,-8.4
CC(=O)NC(c1ccccc1)c1nc(/C=C/c2ccccc2)cs1 (centres undefined),-2.3,.,-1.3,-112.9,-17.2,4.9
CCS(=O)(=O)n1nc(-c2ccco2)nc1N,-55.6,1.2,1.6,16.6,10.3,4.3
O=C(COc1ccc2c(c1)OCO2)Nc1nccs1,2.0,-2.0,-5.2,-35.4,-46.9,0.8
Cc1ccc(S(=O)(=O)N2CCN(c3ccccc3)CC2)cc1C(N)=O,9.6,-4.1,8.6,17.3,20.3,3.4
COc1ccc(NC(=O)c2ccc(F)cc2)cc1S(=O)(=O)Nc1cc(C)ccc1Br,-8.4,10.3,-0.8,3.7,54.5*,7.6
Cc1[nH]c2ccccc2c1C(=O)CSc1nc2ncc(Cl)cc2[nH]1,-1.0,12.7,4.3,20.6,114.6*,1.6
CCN(CC(=O)Nc1c(F)cccc1F)C(=O)COc1ccc2c(C)cc(=O)oc2c1,0.8,-4.8,10.2,-15.9,-7.3,5.2
CCCCCCNC(=O)OC12CN(C(=O)OC(C)C)N(C(=O)OC(C)C)CC1(O)CN(S(=O)(=O)c1ccc(C)cc1)C2 (centres undefined),-14.3,.,-2.4,-4.3,83.7*,4.6
COc1ccc(Cc2c(-c3ccccc3)nc3ccc(Cl)cn23)c(C)c1,-1.4,.,-2.8,-186.3,-145.3,-6.7
O=C(C(Cl)Cl)N1c2ccccc2OCC1c1ccccc1 (centres undefined),-4.3,5.3,4.5,9.0,59.2*,-4.2
CCOC(=O)c1c2c(n(-c3ccc(OC)cc3)c1C)C(=O)C(=O)c1ccccc1-2,82.2*,93.8*,-90.8*,82.5*,102.4*,-55.9
Nc1ccc(N=Nc2ccccc2)c(N)n1,63.4*,-89.8,-10.3,-328.0,-317.5,2.3
COC1OC2COC(c3ccccc3)OC2C(O)C1NC(=O)c1ccccc1 (centres undefined),2.5,-4.9,-3.7,8.9,1.2,-6.3
O=C(c1ccc(S(=O)(=O)N2CCCCC2)cc1)N1CCN(CCN2C(=O)c3cccc4cccc(c34)C2=O)CC1,-26.7,52.1,-10.5,-13.8,68.0*,-3.7
CCCCNc1c(-c2cccc(-c3cc(C(C)=O)cs3)c2)nc2ccc(C)cn12,83.3*,4.9,-93.2*,-174.3,62.0*,-0.2
N/C(=N\OC(=O)c1cccc(C(F)(F)F)c1)c1cnccn1,-17.2,-72.8,1.5,-199.8,-170.3,9.1
Cc1ccc(S(=O)(=O)Nc2cc3c4c(c2)CC(=O)N4CCC3)cc1,14.5,0.6,-7.2,12.7,-3.8,-4.6
